ChEMBL document CHEMBL3988442, “University of Dundee, Small-Polar-MMV Screening Library” (2021)
For some assays here: Results with a measured potency or affinity are listed apart.

Columns and labels:
[1] = target: Protein translocase subunit SecA (Escherichia coli (strain K12)) (UniProt P10408); experiment: Assay to Identify E. coli SecA ATPase Inhibitors; format: functional; design: scale not given: direction of the effect not stated beside the values; conditions: 30 µM
[2] = target: T1, Ubiquitin-activating enzyme e1, putative (Leishmania donovani (strain BPK282A1)) (UniProt E9BSI1); experiment: Leishmania donovani Ubiquitin Activating Enzyme (LdE1); format: functional; design: scale not given: direction of the effect not stated beside the values; conditions: 30 µM
T1 sequence (whole entry): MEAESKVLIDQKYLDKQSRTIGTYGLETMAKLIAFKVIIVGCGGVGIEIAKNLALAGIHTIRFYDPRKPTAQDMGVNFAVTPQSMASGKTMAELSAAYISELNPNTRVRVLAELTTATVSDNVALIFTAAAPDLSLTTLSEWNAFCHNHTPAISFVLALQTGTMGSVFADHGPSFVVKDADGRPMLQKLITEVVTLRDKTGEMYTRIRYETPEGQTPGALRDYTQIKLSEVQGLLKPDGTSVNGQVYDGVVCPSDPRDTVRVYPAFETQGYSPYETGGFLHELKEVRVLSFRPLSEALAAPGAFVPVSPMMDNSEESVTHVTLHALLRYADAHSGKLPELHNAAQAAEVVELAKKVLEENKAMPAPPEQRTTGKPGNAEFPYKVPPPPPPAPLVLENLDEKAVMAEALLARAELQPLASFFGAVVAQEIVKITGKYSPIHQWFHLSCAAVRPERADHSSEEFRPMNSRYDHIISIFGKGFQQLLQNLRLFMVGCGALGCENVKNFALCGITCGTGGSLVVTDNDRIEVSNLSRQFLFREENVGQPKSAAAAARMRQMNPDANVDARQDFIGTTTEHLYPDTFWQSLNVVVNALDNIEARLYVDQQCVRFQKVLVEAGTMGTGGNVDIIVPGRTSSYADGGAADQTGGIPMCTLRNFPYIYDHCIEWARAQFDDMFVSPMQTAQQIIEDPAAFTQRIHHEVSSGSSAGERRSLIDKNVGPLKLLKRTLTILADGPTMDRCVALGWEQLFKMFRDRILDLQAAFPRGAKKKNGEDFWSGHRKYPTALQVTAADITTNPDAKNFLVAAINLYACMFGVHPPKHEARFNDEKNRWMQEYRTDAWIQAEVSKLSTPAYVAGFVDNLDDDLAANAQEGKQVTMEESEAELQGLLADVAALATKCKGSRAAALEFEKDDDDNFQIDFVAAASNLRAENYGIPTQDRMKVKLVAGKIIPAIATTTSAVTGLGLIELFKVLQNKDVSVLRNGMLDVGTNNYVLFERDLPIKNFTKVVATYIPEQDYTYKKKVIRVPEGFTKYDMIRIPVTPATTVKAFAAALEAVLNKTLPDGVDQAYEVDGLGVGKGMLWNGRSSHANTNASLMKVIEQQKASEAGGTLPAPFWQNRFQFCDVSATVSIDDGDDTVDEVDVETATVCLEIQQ

[3] = target: AMP-activated protein kinase, AMPK (Homo sapiens) (UniProt P54646+O43741+P54619+Q9UGJ0+Q9Y478+Q13131+Q9UGI9); experiment: AMP-dependent Kinase enzyme assay. An in vitro enzyme assay that detects ADP turnover that is directly proportional to AMPK activity. This uses naive AMPK that is activated during the assay with MK-8722; format: functional; design: scale not given: direction of the effect not stated beside the values; conditions: 30 µM
[4] = target: Sialic acid-binding Ig-like lectin 9 (Homo sapiens) (UniProt Q9Y336); experiment: Hs-Siglec9 ALPHAscreen SOP 20170721; design: scale not given: direction of the effect not stated beside the values; conditions: 10 µM
Trypanosoma cruzi = experiment: Trypanosoma cruzi phosphomannomutase and mannose-1-phosphate guanylyltransferase assay; format: functional; design: scale not given: direction of the effect not stated beside the values; conditions: 10 µM
[5] = target: T2, Arginase-2, mitochondrial (Homo sapiens) (UniProt P78540); experiment: in vitro enzyme assay to detect the production of urea directly proportional to the activity of Arginase II; format: functional; design: scale not given: in the data most compounds retested in dose-response had high values
T2 sequence (whole entry): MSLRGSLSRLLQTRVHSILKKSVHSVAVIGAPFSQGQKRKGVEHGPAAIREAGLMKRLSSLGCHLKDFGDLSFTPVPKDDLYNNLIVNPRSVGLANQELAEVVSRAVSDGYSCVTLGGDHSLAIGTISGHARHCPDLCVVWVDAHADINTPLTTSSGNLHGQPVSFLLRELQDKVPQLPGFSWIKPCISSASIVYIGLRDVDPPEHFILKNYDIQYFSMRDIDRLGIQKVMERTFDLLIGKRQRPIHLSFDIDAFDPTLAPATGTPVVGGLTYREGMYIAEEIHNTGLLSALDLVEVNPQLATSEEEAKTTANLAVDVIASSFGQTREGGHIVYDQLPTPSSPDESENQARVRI

[6] = target: T3, Proteasome subunit beta (Trypanosoma cruzi) (UniProt O96673); experiment: Trypanosoma cruzi proteasome chymotrypsin-like activity (TcProtChymo) assay.; format: functional; design: scale not given: in the data most compounds retested in dose-response had high values; conditions: 9.37 µM
T3 sequence (whole entry): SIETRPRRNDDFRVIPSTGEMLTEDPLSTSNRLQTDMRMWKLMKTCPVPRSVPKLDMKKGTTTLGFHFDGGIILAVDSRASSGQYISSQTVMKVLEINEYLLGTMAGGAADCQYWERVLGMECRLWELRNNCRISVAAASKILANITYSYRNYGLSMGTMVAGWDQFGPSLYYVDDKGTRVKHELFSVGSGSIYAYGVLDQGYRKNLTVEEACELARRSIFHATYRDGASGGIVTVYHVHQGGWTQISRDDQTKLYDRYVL

Homo sapiens = organism: Homo sapiens; experiment: To identify inhibition of the IFN signalling (Jak-Stat) pathway via expression of an eGFP reporter gene under the control of an IFN-stimulated response element (ISRE) containing MxA promoter.; format: functional; design: scale not given: direction of the effect not stated beside the values; conditions: 30 µM
[7] = target: T4, Tyrosyl-tRNA synthetase, putative (Trypanosoma cruzi (strain CL Brener)) (UniProt Q4DSP6); experiment: Trypanosoma cruzi tyrosyl tRNA synthetase (TcYRS) _High Tyrosine SOP; format: functional; design: scale not given: in the data most compounds retested in dose-response had high values; conditions: 30 µM
T4 sequence (whole entry): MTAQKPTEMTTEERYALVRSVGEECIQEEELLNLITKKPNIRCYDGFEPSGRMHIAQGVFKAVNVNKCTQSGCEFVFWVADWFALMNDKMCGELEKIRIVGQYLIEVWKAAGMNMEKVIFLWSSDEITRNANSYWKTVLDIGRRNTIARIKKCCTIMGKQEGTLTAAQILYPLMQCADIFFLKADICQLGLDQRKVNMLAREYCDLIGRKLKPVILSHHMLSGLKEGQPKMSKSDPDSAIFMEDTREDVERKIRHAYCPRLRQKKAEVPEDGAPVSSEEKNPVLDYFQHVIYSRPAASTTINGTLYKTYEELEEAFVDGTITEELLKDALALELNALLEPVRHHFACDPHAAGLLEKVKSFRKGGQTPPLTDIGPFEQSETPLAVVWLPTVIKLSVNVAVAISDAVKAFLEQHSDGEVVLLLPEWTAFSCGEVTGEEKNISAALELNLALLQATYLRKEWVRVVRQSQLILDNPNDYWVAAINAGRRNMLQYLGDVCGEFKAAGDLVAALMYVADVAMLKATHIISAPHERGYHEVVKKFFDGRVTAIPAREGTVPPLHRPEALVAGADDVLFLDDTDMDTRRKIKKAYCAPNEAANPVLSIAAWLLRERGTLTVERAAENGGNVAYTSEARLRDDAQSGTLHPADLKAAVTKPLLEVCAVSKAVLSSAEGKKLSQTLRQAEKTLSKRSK

[8] = target: T4, Tyrosyl-tRNA synthetase, putative (Trypanosoma cruzi (strain CL Brener)); experiment: Trypanosoma cruzi tyrosyl tRNA synthetase (TcYRS) SOP; format: functional; design: scale not given: direction of the effect not stated beside the values; conditions: 30 µM
[9] = target: Chromo domain-containing protein 1 (Saccharomyces cerevisiae (strain ATCC 204508 / S288c) (Baker's yeast)) (UniProt P32657); experiment: ScCHD-1 Enzyme Inhibition Assay; format: functional; design: scale not given: in the data most compounds retested in dose-response had high values; conditions: 30 µM
[10] = target: T5, Methionyl-tRNA synthetase, putative (Leishmania donovani (strain BPK282A1)) (UniProt E9BF75); experiment: Leishmania donovani Methionine tRNA synthetase (LdMetRS):v7. Dose response assay; format: functional; design: conc 80 nM, time 150 minutes
T5 sequence (whole entry): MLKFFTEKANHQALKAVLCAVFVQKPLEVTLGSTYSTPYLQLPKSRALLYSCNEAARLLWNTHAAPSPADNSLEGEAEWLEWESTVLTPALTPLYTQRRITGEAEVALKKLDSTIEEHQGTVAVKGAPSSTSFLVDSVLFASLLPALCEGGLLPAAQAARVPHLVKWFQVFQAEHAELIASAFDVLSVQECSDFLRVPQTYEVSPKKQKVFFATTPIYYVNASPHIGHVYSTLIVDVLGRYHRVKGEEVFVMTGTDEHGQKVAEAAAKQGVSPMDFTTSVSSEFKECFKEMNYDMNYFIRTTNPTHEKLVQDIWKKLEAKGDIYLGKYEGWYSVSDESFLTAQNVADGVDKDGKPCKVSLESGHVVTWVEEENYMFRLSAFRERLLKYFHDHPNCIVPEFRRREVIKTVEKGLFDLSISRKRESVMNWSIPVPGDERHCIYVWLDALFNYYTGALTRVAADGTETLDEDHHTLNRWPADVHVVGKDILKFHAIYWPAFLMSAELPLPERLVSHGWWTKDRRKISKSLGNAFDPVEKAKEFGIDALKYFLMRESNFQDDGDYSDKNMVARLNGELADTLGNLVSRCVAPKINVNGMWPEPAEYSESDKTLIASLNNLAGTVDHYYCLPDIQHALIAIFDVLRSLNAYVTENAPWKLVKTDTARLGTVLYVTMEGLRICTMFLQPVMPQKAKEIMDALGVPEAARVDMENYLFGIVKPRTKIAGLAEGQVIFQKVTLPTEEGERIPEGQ

Chain of Sialic acid-binding Ig-like lectin 9 (Homo sapiens) (Q9Y336 whole entry): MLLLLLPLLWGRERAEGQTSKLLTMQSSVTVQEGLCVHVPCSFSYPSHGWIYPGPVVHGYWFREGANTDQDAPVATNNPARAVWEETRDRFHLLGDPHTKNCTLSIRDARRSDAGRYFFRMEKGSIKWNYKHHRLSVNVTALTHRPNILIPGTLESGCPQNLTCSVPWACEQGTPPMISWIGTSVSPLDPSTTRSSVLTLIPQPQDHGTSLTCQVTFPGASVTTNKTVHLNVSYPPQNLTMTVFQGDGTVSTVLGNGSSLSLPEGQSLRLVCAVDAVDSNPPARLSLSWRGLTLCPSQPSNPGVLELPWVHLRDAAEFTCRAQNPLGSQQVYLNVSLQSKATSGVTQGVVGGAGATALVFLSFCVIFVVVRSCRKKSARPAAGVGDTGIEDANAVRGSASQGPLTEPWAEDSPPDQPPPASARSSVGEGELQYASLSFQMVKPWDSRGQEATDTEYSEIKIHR
Chain of Chromo domain-containing protein 1 (Saccharomyces cerevisiae (strain ATCC 204508 / S288c) (Baker's yeast)) (P32657 whole entry, the tested form may be a part): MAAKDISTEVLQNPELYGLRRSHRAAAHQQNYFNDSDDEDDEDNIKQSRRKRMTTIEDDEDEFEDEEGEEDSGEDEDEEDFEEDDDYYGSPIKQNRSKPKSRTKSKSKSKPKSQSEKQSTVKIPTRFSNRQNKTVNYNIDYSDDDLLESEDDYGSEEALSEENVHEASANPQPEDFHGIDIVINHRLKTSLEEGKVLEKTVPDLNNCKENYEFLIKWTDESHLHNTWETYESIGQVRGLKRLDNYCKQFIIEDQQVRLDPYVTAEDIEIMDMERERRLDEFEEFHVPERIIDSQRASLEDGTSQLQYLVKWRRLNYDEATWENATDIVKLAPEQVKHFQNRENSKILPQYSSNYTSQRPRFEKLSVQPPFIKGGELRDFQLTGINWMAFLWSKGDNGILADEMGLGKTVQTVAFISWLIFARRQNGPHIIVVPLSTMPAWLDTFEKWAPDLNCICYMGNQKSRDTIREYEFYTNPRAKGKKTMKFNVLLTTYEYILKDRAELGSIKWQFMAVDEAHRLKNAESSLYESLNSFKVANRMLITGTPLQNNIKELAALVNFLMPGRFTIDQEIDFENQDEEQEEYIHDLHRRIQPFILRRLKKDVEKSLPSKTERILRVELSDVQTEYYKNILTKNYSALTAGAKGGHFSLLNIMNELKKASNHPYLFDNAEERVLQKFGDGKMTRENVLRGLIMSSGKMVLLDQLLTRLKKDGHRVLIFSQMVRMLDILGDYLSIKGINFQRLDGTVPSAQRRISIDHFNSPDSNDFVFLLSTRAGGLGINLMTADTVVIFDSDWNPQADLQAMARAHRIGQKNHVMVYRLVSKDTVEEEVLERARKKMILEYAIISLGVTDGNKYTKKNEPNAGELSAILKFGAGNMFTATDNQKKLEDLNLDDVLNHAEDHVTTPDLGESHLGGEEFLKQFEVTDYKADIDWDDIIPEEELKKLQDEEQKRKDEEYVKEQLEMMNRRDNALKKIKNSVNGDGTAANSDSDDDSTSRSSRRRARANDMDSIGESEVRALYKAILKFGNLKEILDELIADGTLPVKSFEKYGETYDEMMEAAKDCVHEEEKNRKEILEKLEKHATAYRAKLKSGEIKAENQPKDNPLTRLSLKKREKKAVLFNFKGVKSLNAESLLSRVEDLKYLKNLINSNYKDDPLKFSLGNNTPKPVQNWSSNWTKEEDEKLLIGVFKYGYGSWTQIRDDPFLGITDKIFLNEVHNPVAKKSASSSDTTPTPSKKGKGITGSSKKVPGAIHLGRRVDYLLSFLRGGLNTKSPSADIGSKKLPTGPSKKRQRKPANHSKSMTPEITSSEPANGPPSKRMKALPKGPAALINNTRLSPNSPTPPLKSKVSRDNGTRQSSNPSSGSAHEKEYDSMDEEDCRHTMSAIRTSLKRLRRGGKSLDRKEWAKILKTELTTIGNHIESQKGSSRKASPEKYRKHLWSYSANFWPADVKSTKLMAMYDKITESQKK
Chain of Protein translocase subunit SecA (Escherichia coli (strain K12)) (P10408 whole entry): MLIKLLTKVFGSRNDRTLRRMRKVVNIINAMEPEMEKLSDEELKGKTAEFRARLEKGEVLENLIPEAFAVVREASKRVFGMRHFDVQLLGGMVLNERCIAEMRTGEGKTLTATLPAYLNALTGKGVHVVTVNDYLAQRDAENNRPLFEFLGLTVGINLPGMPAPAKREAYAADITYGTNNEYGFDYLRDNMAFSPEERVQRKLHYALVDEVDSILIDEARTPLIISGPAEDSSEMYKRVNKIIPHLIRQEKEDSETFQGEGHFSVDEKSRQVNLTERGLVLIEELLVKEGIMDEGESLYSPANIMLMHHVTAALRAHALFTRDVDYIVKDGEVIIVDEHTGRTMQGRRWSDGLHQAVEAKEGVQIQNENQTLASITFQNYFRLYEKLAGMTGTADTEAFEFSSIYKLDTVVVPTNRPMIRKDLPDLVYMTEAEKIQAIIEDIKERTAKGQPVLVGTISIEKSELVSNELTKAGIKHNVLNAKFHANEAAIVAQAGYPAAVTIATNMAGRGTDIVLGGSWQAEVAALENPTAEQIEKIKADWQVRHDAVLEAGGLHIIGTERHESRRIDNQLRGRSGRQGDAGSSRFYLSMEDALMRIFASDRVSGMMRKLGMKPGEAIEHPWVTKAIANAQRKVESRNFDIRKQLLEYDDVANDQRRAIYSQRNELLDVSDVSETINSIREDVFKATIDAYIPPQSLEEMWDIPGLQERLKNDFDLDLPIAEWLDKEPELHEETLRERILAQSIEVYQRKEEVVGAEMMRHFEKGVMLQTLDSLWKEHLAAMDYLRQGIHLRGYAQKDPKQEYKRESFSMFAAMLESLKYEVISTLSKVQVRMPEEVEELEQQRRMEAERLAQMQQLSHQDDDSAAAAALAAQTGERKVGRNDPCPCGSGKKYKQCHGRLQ

| SMILES | Percent Effect [1] [%] | Percent Effect [2] [%] | Percent Effect [3] [%] | Percent Effect [4] [%] | Percent Effect (Trypanosoma cruzi) [%] | Percent Effect ([5]; 30 µM) [%] | Percent Effect ([5]; 33.3 µM) [%] | Percent Effect [6] [%] | Percent Effect (Homo sapiens) [%] | Percent Effect [7] [%] | Percent Effect [8] [%] | Percent Effect [9] [%] | PXC50 ([10]; MAX_EFFECT 12.82660333) | PXC50 ([10]; MAX_EFFECT 19.54225352) | PXC50 ([10]; MAX_EFFECT 4.275534442) | PXC50 ([10]; MAX_EFFECT 11.79577465) |
| --- | --- | --- | --- | --- | --- | --- | --- | --- | --- | --- | --- | --- | --- | --- | --- | --- |
| CNC(=O)[C@@H]1C[C@H]2CN(C(=O)c3ccco3)C[C@H]2N1C | -1.85 | 2.67 | -2.42 | 4.75 | -3.67 | -9.19 | -21 | 3.76 | -3.26 | 4.17 | 5 | -5.57 | – | – | – | – |
| Cc1ccccc1C1(CNc2nnc(C)c(C)c2C#N)CCOCC1 | -3.65 | 0 | -11.2 | 2.86 | -0.193 | – | -0.952 | 9.31 | 19.4 | 2.65 | 0 | -3.83 | < 4 | < 4 | – | – |
| FC(F)(F)C1CCc2nnc(CNCc3ccsc3)n2C1 (configuration not stated) | -4.02 | 16.2 | 1.38 | 30.8 | 5.18 | 5.95 | 10.2 | 10.4 | -8.39 | 5.38 | 16.1 | -13.2 | – | – | – | – |
| Cn1cnnc1C1CCN(c2cncc(-n3cccn3)n2)CC1 | -2.06 | 8.11 | -2.17 | -0.628 | 0.781 | – | 2.92 | 13.8 | -3.56 | 5.94 | 8.54 | -8.65 | – | – | < 4 | < 4 |
| COCCC(=O)N1CCC2(COCc3c(C)nc(NCC4CC4)nc32)C1 (configuration not stated) | -1.4 | 13.3 | 11.3 | 1.42 | -5.32 | 4.87 | -3.03 | 15.4 | 4.83 | 1.06 | 11.5 | -2.58 | – | – | – | – |
